The record followed here is the supplement of paper PMC10849652.

About 8,800 targets were measured; listed, in parts, are those with a hit and a random draw of the rest. About 0.5% of all pairs of compound and target were hits. A number with no mark means an inactive call.

Common to all, as to test: log2 fold change, soluble protein after heating vs DMSO (PISA); higher = thermal stabilisation; K562 lysate, 10 uM; active = over 0.2 and 3.5 SD of the protein, either way, in both replicates (recomputed)
Compound in one test: Cc1cn(-c2cc(NC(=O)c3ccc(C)c(Nc4nccc(-c5cccnc5)n4)c3)cc(C(F)(F)F)c2)cn1 [nilotinib]
The essentials: (§1)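 To prepare the extract, K562 pellets were dounce-homogenised in PBS pH 7.4 with 1 mM MgCl2, giving crude material at 1 mg/mL protein. This was treated with 10 μM compound for 30 min, then heated in aliquots for 3 min over 48°C-58°C before pooling and addition of NP-40 to 0.5% at 4°C. Centrifugation at 21,000xg for 90 min left soluble protein in the supernatant, which TMTpro 16plex LC-MS/MS quantified with equalised channel sums. Results are log-two fold changes in thermal stability compared with solvent controls, from duplicates.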

Compound in test [1]: Cc1nc(Nc2n[nH]c3c2CN(C(=O)N[C@H](CN(C)C)c2ccccc2)C3(C)C)c2sccc2n1
The essentials: as §1

Compound in another test: Cc1nc(Nc2ncc(C(=O)Nc3c(C)cccc3Cl)s2)cc(N2CCN(CCO)CC2)n1 [dasatinib]
The method in brief:
as §1

Compound in test [2]: Cc1ncc(-c2ccnc(Nc3ccc(S(C)(=O)=O)cc3)n2)n1C(C)C
The method in brief:
as §1

Compound in test [3]: Cn1cc(-c2ccc3c(c2)CCN3C(=O)Cc2cccc(C(F)(F)F)c2)c2c(N)ncnc21
The essentials: as §1

Compound in the next test: Cn1cc(CNCC2CCN(c3ncc(C(=O)NO)cn3)CC2)c2ccccc21 [quisinostat]
The method in brief: as §1

Compound in the next test: Cn1cncc1[C@@](N)(c1ccc(Cl)cc1)c1ccc2c(c1)c(-c1cccc(Cl)c1)cc(=O)n2C [tipifarnib]
The essentials:
as §1

Compound in test [4]: NC(=O)Nc1cc(-c2cccc(F)c2)sc1C(=O)N[C@H]1CCCNC1
The essentials:
as §1

Compound in test [5]: NC(=O)c1cnc(N[C@@H]2CCCC[C@@H]2N)nc1Nc1cccc(-n2nccn2)c1
The method in brief:
as §1

Compound in test [6]: NC1(c2ccc(-c3nc4ccn5c(=O)[nH]nc5c4cc3-c3ccccc3)cc2)CCC1
The essentials: as §1

Compound in test [7]: NCC(=O)Nc1ccc(-n2nc(C(F)(F)F)cc2-c2ccc3c(ccc4ccccc43)c2)cc1
The method in brief:
as §1

Compound in a further test: O=C(CCCCCCC(=O)Nc1ccccc1)NO [vorinostat]
The essentials: as §1

Compound in another test: O=C(O)c1ccc2c(c1)nc(Nc1cccc(Cl)c1)c1ccncc12 [silmitasertib]
The method in brief: as §1

Compound in test [8]: O=C1NC(=O)C(c2cnc3ccccn23)=C1c1cn2c3c(cc(F)cc13)CN(C(=O)N1CCCCC1)CC2
The essentials:
as §1

Compound in another test: c1cn2cc(-c3ccc4cn[nH]c4c3)nc(Nc3ccc(N4CCOCC4)cc3)c2n1 [entospletinib]
The method in brief: as §1

Sequence of UniProt Q9HD20 (Q9HD20 whole entry, looked up): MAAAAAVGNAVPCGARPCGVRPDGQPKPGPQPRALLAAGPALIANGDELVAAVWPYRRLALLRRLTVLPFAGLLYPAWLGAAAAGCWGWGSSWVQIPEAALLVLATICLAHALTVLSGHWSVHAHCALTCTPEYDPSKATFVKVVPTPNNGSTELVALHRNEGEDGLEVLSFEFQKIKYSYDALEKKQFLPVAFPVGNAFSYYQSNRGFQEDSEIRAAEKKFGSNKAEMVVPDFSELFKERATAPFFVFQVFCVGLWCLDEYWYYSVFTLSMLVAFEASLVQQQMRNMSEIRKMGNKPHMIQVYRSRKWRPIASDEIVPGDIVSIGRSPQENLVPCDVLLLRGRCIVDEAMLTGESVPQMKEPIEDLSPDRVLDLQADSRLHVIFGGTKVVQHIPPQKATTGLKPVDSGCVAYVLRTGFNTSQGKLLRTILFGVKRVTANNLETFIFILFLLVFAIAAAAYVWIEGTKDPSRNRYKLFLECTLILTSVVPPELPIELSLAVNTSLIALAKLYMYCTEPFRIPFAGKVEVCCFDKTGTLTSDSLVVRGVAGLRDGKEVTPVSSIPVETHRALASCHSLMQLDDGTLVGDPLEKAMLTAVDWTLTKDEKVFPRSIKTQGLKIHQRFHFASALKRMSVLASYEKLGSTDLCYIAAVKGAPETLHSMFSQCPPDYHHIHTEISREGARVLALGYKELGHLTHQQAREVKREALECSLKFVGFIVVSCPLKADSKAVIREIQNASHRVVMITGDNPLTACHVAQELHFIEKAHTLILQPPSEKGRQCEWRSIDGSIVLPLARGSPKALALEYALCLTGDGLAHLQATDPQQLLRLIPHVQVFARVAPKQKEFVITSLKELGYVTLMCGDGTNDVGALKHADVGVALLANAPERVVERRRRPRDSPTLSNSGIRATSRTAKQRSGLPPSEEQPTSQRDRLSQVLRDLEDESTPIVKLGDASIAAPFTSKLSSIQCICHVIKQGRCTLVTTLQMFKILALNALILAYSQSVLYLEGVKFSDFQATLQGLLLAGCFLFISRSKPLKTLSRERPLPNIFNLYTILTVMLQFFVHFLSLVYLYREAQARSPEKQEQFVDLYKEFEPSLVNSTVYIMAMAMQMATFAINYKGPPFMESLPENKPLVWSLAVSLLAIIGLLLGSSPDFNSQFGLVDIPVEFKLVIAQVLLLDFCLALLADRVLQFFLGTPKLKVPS
Sequence of UniProt Q9UEE9 (Q9UEE9 whole entry, looked up): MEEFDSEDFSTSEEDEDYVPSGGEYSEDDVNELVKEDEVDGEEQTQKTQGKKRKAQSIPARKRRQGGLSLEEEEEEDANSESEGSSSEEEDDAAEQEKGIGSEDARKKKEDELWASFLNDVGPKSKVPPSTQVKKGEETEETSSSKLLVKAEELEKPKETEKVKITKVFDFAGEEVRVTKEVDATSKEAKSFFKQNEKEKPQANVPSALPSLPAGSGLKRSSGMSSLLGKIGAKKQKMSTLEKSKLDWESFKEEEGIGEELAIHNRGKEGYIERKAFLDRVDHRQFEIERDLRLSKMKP
Sequence of UniProt Q8N163 (Q8N163 whole entry, looked up): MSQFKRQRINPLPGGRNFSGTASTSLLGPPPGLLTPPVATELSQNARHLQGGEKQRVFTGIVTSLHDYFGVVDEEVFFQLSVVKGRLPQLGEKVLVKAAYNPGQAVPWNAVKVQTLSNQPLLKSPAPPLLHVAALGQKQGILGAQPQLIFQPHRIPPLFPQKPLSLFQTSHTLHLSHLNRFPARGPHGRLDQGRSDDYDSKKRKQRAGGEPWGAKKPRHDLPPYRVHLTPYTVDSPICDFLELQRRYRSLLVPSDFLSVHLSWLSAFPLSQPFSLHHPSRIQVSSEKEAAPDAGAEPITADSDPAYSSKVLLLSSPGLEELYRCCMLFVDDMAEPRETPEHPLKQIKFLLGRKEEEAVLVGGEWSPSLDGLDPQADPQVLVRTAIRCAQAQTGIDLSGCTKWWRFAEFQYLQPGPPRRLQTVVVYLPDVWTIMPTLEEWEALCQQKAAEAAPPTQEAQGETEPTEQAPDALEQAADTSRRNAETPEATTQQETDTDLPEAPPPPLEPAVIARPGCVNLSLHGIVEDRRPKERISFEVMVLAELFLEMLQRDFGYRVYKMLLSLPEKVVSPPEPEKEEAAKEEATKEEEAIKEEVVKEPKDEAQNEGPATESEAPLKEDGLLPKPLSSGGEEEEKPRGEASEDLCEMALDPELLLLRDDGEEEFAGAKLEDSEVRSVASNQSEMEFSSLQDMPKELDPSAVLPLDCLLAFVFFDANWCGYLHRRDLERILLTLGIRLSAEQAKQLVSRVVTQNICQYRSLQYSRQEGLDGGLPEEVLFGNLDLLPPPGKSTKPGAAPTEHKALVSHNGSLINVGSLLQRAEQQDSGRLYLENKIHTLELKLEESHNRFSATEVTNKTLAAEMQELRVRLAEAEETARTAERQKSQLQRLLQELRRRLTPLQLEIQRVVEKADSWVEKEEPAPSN
Sequence of UniProt O95352 (O95352 whole entry, looked up): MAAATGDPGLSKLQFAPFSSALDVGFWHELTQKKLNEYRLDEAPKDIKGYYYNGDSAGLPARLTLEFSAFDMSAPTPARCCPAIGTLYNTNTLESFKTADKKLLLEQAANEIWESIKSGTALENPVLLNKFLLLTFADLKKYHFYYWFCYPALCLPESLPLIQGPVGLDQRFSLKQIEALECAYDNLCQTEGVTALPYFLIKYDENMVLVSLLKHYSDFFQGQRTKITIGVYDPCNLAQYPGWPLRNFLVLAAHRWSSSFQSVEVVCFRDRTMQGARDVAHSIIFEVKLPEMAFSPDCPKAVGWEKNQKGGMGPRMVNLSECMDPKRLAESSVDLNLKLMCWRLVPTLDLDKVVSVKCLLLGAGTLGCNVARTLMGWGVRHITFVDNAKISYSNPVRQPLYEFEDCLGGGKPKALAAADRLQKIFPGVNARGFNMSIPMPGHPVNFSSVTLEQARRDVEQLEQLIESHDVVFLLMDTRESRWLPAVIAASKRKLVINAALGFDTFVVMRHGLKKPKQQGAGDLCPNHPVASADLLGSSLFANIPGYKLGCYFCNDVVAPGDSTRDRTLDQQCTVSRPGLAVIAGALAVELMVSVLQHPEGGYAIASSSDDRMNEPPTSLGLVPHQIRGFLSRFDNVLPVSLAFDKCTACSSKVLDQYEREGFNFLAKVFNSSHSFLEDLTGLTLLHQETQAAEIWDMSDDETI
Sequence of UniProt Q9NSG2 (Q9NSG2 whole entry, looked up): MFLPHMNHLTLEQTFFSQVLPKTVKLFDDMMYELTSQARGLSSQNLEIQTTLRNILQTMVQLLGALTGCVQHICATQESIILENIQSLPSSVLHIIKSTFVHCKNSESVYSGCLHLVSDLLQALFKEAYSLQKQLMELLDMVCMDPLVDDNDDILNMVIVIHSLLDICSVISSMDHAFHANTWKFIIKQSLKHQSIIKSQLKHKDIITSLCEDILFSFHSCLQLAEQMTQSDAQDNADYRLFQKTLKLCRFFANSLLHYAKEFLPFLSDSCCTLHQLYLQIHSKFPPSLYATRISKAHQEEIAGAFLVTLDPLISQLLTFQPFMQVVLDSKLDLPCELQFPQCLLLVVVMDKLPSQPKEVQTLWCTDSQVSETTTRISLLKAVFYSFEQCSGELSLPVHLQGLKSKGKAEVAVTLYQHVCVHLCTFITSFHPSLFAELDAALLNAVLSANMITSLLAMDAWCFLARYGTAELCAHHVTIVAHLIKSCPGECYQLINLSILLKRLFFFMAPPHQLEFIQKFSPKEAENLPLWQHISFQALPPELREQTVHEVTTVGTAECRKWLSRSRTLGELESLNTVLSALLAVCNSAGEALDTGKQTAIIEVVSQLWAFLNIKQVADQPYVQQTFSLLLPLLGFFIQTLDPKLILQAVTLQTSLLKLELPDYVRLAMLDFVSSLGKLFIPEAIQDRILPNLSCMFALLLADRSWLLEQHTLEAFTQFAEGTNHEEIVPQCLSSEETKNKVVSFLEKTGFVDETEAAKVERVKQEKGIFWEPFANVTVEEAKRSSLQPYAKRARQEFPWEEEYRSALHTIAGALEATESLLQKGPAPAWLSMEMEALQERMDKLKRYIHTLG
Sequence of UniProt Q9NXV6 (Q9NXV6 whole entry, looked up): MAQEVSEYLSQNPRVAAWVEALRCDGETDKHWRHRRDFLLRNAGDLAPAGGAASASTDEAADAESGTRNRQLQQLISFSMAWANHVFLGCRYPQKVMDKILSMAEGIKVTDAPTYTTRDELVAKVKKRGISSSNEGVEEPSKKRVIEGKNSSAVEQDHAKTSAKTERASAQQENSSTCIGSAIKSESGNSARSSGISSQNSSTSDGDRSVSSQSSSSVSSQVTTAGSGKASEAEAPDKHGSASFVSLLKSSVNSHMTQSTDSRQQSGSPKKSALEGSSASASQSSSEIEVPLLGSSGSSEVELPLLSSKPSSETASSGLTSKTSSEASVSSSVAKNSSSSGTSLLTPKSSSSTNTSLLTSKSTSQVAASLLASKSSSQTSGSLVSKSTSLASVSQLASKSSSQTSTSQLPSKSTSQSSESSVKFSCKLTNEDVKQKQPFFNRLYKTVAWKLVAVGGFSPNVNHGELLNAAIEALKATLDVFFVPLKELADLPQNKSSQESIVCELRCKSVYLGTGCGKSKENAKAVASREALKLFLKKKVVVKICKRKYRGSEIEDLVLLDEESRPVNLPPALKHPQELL
Sequence of UniProt Q9H3Q1 (Q9H3Q1 whole entry, looked up): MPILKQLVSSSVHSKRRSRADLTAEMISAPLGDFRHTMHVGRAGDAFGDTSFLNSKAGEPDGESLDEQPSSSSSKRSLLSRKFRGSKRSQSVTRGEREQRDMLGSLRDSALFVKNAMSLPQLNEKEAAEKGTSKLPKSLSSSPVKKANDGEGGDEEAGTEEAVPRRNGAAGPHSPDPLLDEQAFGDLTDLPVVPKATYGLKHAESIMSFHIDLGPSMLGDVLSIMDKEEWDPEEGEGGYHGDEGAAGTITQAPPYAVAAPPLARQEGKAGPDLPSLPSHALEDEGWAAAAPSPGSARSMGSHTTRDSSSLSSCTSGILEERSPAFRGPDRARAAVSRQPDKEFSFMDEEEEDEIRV

Take ATP13A1 (UniProt Q9HD20): the log2 fold change is 0.009 in the test with nilotinib; 0.004 in test [1]; 0.102 with dasatinib; 0.003 in test [2]; 0.005 in test [3]; 0.001 with quisinostat. The log2 fold change in the test with tipifarnib is -0.109; in test [4], -0.044; in test [5], 0.07; in [6], 0.065; in test [7], -0.009; with vorinostat it was -0.094. Moreover, the log2 fold change is 0.03 with silmitasertib, -0.02 in test [8] and -0.03 with entospletinib.
Consider BRAT1 (UniProt Q6PJG6), for which the log2 fold change with nilotinib is 0.031; in test [1], -0.016; with dasatinib, -0.046; in [2], 0.01; in test [3] it was 0.046; with quisinostat it was -0.07. Also, the log2 fold change was 0 with tipifarnib; 0.008 in [4]; 0.047 in [5]; -0.017 in test [6]; 0.015 in [7]; -0.32 (active) in the test with vorinostat. For the same target, the log2 fold change with silmitasertib is -0.002; in test [8], -0.013; in the test with entospletinib, 0.004.
CDC42EP4 (UniProt Q9H3Q1): the log2 fold change with nilotinib was 0.061; in test [1] it was -0.043; with dasatinib, 0.039; in test [2] it was -0.026; in test [3] it was -0.028; with quisinostat, -0.045. Also, the log2 fold change was 0.006 with tipifarnib; -0.02 in [4]; -0.025 in test [5]; 0.02 in test [6]; 0 in test [7]; 0.018 with vorinostat. Further, the log2 fold change in the test with silmitasertib was -0.074; in [8], 0.021; in the test with entospletinib it was 0.051.
Consider C1orf112 (UniProt Q9NSG2), for which the log2 fold change in the test with nilotinib was 0.089; in [1], -0.015; with dasatinib it was -0.102; in test [2] it was 0.017; in test [3], 0.05; in the test with quisinostat, -0.1. The log2 fold change in the test with tipifarnib was -0.046; in [4], 0.036; in test [5], -0.03; in test [6] it was -0.007; in test [7], -0.075; in the test with vorinostat it was -0.095. Further, the log2 fold change with silmitasertib was -0.084; in [8] it was 0.003; in the test with entospletinib, -0.037.
As to ATG7 (UniProt O95352), the log2 fold change is 0.02 with nilotinib; -0.03 in test [1]; -0.026 with dasatinib; -0.032 in test [2]; 0.037 in test [3]; -0.039 with quisinostat. In addition, the log2 fold change with tipifarnib is 0.03; in test [4], 0.058; in test [5] it was 0.01; in [6], -0.02; in test [7], 0.008; with vorinostat it was -0.47 (active). For the same target, the log2 fold change with silmitasertib was 0.005; in [8] it was -0.005; with entospletinib it was 0.001.
For ATG13 isoform 2 (UniProt O75143), the log2 fold change in the test with nilotinib is -0.034; in [1], 0.036; with dasatinib it was 0.002; in test [2], 0.028; in test [3], -0.069; in the test with quisinostat, -0.052. Also, the log2 fold change is -0.018 with tipifarnib; 0.059 in test [4]; 0 in test [5]; -0.014 in test [6]; 0.01 in test [7]; 0.051 with vorinostat. Moreover, the log2 fold change was -0.01 with silmitasertib, 0.024 in test [8] and -0.008 in the test with entospletinib.
Take CFDP1 (UniProt Q9UEE9): the log2 fold change with nilotinib is -0.008; in test [1] it was 0.051; with dasatinib, 0.029; in test [2] it was 0.035; in [3], 0.009; with quisinostat, -0.102. Also, the log2 fold change with tipifarnib was 0.013; in test [4] it was -0.038; in [5] it was -0.013; in test [6] it was -0.026; in test [7], -0.009; in the test with vorinostat, 0.095. For the same target, the log2 fold change with silmitasertib is -0.05; in test [8], -0.078; with entospletinib, -0.012.
Take CCAR2 (UniProt Q8N163): the log2 fold change in the test with nilotinib was -0.001; in test [1], -0.016; with dasatinib it was -0.069; in test [2] it was -0.017; in test [3] it was 0.018; in the test with quisinostat it was -0.033. The log2 fold change in the test with tipifarnib was -0.013; in test [4] it was 0.027; in test [5], 0.014; in [6], -0.007; in [7], 0.01; with vorinostat, -0.399 (active). Besides, the log2 fold change with silmitasertib was 0.002; in test [8], -0.02; with entospletinib, 0.02.
For the target CDKN2AIP (UniProt Q9NXV6), the log2 fold change with nilotinib is 0.002; in test [1] it was -0.023; in the test with dasatinib, -0.004; in test [2], -0.008; in test [3], -0.014; in the test with quisinostat, -0.031. For the same target, the log2 fold change in the test with tipifarnib was 0.005; in [4], 0.008; in test [5], -0.01; in test [6] it was 0.001; in test [7] it was -0.005; with vorinostat it was 0.072. Further, the log2 fold change in the test with silmitasertib is -0.037; in test [8], -0.022; with entospletinib it was 0.013.
For BAHCC1 (UniProt Q9P281), the log2 fold change with nilotinib was -0.191; in [1] it was 0.019; with dasatinib, -0.144; in test [2], -0.141; in test [3], -0.039; with quisinostat, -0.328. For the same target, the log2 fold change is 0.031 in the test with tipifarnib; -0.053 in [4]; 0.021 in test [5]; 0.07 in [6]; 0.009 in test [7]; -0.082 with vorinostat. Besides, the log2 fold change with silmitasertib is -0.086; in test [8], -0.158; with entospletinib it was -0.069.
